Source: ChEMBL document CHEMBL3988442, “University of Dundee, Small-Polar-MMV Screening Library” (2021)

Tests used:
[1] = biological target: T1, Aspartate--tRNA(Asp/Asn) ligase (Mycobacterium tuberculosis (strain ATCC 25618 / H37Rv)) (UniProt P9WFW3); assay: Assay for Asp RNA synthetase-1 from Mycobacterium tuberculosis; type: functional; parameters: scale not given: direction of the effect not stated beside the values; conditions: 30 µM; also: in the data most compounds retested in dose-response had high values
T1 sequence (whole entry): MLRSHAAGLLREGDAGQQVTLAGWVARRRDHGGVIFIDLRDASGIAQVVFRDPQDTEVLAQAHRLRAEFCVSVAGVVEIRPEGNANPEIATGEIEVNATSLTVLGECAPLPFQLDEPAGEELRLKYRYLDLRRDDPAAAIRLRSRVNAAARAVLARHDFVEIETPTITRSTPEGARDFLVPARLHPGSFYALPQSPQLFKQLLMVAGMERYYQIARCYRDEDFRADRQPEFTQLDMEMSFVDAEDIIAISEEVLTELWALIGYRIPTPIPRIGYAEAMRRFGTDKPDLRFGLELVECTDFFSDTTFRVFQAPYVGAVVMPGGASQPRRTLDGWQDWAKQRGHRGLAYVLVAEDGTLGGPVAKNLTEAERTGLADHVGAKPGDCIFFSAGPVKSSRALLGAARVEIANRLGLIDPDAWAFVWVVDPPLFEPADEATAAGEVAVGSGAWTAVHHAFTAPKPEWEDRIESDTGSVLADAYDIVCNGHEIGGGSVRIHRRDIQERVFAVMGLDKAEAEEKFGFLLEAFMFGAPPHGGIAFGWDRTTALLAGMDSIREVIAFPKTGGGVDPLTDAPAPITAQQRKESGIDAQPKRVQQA

[2] = biological target: Shiga toxin 2 (Escherichia coli O157:H7) (UniProt P09385+P09386); assay: E. coli 0.157:H7 Shiga Toxin SOP - stx2 screening assay; type: functional; parameters: scale not given: direction of the effect not stated beside the values; conditions: 30 µM

Compound	Percent Effect [1] [%]	Percent Effect [2] [%]
CNC(=O)c1cc2c(nc1N(C)C)CCN(S(=O)(=O)C1CC1)CC2	0.364	-4.82
Cc1ccc2c(n1)N(C)CCN(C(=O)NC1CC1)C2	7.86	-7.89
O=S1(=O)C[C@@H]2[C@H](C1)N(Cc1ncc[nH]1)CCN2CC1CC1	0.123	4.23
CCc1nccn1C1CCCN(C(=O)c2cc3nc(C)ccc3o2)C1 (centres undefined)	-2.42	20.3
CS(=O)(=O)NCc1ncn2c1CN(C(=O)CC1CCCC1)CCC2	-2.09	-6.05
Cc1cnc(N2CCn3cc(CNC(=O)CC4CC4)nc3C2)nc1	2.93	-22.4
Cc1cnn(CC2CCCCN2C(=O)c2ccc3nnc(C)n3c2)c1 (centres undefined)	10.3	21.9
COc1ccc(CNCC2CC2)cc1F	2.55	28.8
CC(=O)N(Cc1noc(C)n1)C1CCN(Cc2ccon2)C1 (centres undefined)	-1.5	-70.9
Cc1cnc(Nc2nccnc2C2CCN(C)CC2)s1	-3.37	-20.6
Cc1cccc(N2CCN(CCNC(=O)c3ccnn3C)CC2)c1	5.62	-28.1
Clc1ccccc1C1(c2ccnc(-c3ncccn3)n2)CCNCC1	8.32	-34.1
CCN1CCN(C(=O)c2cc(C(=O)OC)nn2-c2ccccc2)CC1	2.94	26.1
Cc1cnc(CN(C)C2CCN(CCn3cc(C#N)cn3)C2)o1 (centres undefined)	5.46	17.1
CCC1=N[C@@]2(CC[C@@H]3CN(C(=O)NCC(C)C)C[C@@H]32)C(=O)N1CC(C)C	4.11	-9.55
Cc1nccc(-c2cccc(NCC(=O)N3CCCCCCC3)c2)n1	1.07	18.8
COc1cc(C(=O)N2CCCS2(=O)=O)ccc1C	-7.63	-10.8
c1ccc(Cn2cc3c(n2)C(COCC2CC2)OCC3)nc1 (centres undefined)	4.12	-12.1
O=C1NCCN1C1CCN(Cc2ccccn2)CC1	-1.42	-6.38

Compound	Percent Effect [1] [%]	Percent Effect [2] [%]
CC(=O)N1C[C@@H](c2ccsc2)[C@@H]2CN(Cc3cccc(Cl)c3)CC[C@@H]21	-0.368	-9.53
C[C@H](O)CNC(=O)c1cnc(-c2ccccc2)nc1O	2.44	-10.8
CC(=O)N(C)c1nc(CN2CCCCC2Cn2cncn2)cs1 (centres undefined)	-3.1	9.21
CCN(Cc1ccc2c(c1)OCO2)C(=O)c1ccc(C)[nH]c1=O	0.522	-16
CCc1c(C)nc2cc(C3CCN(Cc4ccccc4F)C3)nn2c1O (centres undefined)	4.45	-125
CNC(=O)[C@H]1C[C@H]2OCC[C@H]2N(Cc2ccc(C)o2)C1	-1.06	-4.41
O=C1[C@H]2CN(CC3CC3)C[C@H]2CN1Cc1cccc(F)c1	1.33	-1.04
CCn1cc(CN(C)S(=O)(=O)c2ccc(Cl)cc2)cn1	-1.31	-34
O=C(Cn1cc(I)cn1)N1CCCC1	-4.62	-0.574
CCn1nc(-c2ccccc2F)ccc1=O	0.691	-6.78
Cc1nn(C)c(N2CCOCC2)c1CNC(C)c1cccnc1 (centres undefined)	-8.69	9.24
CC(Cn1cccn1)NC(=O)Nc1ccc(F)cc1 (centres undefined)	1.84	-31.3
Cc1cc(C)n(-c2cncc(NCCNC(=O)C(C)C)n2)n1	8.76	2.01
CC(C)c1ncc(S(C)(=O)=O)c(C2CCCNC2)n1 (centres undefined)	-1.91	10.4
Cc1ccc(C(=O)N2C[C@@H]3OCCN(CCN4CCCC4)[C@@H]3C2)cn1	-1.02	3.78
CCn1c(CN2CCCN(C(=O)OC)CC2)nc2c(F)cccc21	-0.656	36.3
O=c1c2ccccc2nc2n1CCN(Cc1cccs1)CC2	1.35	12
COc1ccccc1CC(=O)N1CCCC(n2nc(C)cc2C)C1 (centres undefined)	-1.4	10.9
